Inconclusive results are not listed. Entries that show only a call come without a potency. The source made the active and inactive calls. Calls follow the shape of the dose curve; as a rule, active = well fitted cell-killing curve with a large enough effect; inconclusive = small, poorly fitted or top-dose-only effect; inactive = flat fitted curve, though single readings scatter.
Potency is read from the fitted curve at half-maximal effect.

This assay is described as follows: qHTS of pediatric cancer cell lines to identify multiple opportunities for drug repurposing: Primary screen for control Hh wild type fibroblast cells (AID 1347106). Also: nearly all actives have a fitted effect of over 55% in size. As to conditions: Hh wild-type fibroblast viability, CellTiter-Glo luminescence, 48 h; series mostly up to 46 µM. An excerpt:
Drug repurposing or repositioning has been offered as a strategy for drug development in oncology programs. This approach has special potential for childhood cancers and other rare or orphan diseases, where the expected return on new drug development has been a disincentive to pharmaceuticals.
In this project we exploit the poly-pharmacology of drugs to discover new indications via phenotypic screening of a panel of 19 well-characterized cell lines derived from solid tumors seen in children and adolescents. The goal is to identify approved drugs with previously unrecognized anticancer properties that has the potential to reveal new mechanisms and biological processes involved in carcinogenesis or drug resistance. We employed a titration-based paradigm (quantitative high-throughput screening or qHTS), where all compounds were tested at multiple concentrations for their effect on cell viability. Concentration-response curves (CRCs) were derived directly from the primary screen, and both potency and efficacy values were used to identify compounds with robust bioactivity profiles. We screened the NIH Chemical Genomics Center (NCGC) Pharmaceutical Collection (NPC) and Mechanism Interrogation Plate (MIPE) small molecule collections of approved and investigational compounds against these cell lines; and measured metabolically active cells after 48 hours of compound treatment as a proxy for cell viability.
Assay Submitter: Nathalia J. Martinez, National Center for Advancing Translational Sciences, National Institutes of Health, Rockville, MD, USA; email: natalia.martinez@nih.gov
[1] Shen, M et al. Quantitative high-throughput phenotypic screening of pediatric cancer cell lines identifies multiple opportunities for drug repurposing. Oncotarget 2017 Dec 19;9(4):4758-4772. PMID 29435139.
The cells were obtained from University of North Carolina (UNC), Pediatric Preclinical Testing Program (PPT), and Coriell Institute (CI).
qHTS cell viability assay:
Cells were assayed in growth media at a density of 500-1,000 cells/well. Five microliters of cells were dispensed into 1,536-well, white, solid-bottom, TC-treated plates (Greiner Bio One) using a multidrop dispenser and incubated at 37 degrees C, 5% CO2, under a humidified atmosphere for 5 hours. Twenty-three nanoliters of compounds and controls (neutral control DMSO or positive control bortezomib at final concentration of 2.3 µM) were subsequently transferred by Kalypsys pintool. For primary screens, the MIPE collection was tested at 11-point dilutions (final concentrations range from 0.78 nM to 46 µM) and the NPC collection at 8-point dilutions (final concentrations range from 0.59 nM to 46 µM). Compounds tested in follow-up screens were assayed at 11-point dilutions. Cells were incubated for 48 hours, followed by addition of 3 µL of CellTiter-Glo (Promega). After a 15 min incubation at room temperature, samples were analyzed for luminescence intensity using a ViewLux High-throughput CCD imager equipped with clear filters.
Background: Quantitative high-throughput screening tests each substance at several concentrations.
On to `O=C(O)c1nn(Cc2ccc(Cl)cc2Cl)c2ccccc12`, for which the Potency result is “inactive”. `O=C(CCCN1CCC(n2c(=O)[nH]c3ccccc32)CC1)c1ccc(F)cc1`: the Potency entry was “inactive”. As to `COP(=O)(OC)C(O)C(Cl)(Cl)Cl` (stereo not given), the Potency result is “inactive”. For the molecule `C[N+](C)(C)CCOC(=O)C(O)(c1ccccc1)c1ccccc1`, the Potency entry was “inactive”.

In the case of `CC#C[C@]1(O)CC[C@H]2[C@@H]3C[C@H](C)C4=CC(=O)CC[C@]4(C)[C@H]3CC[C@@]21C`, the Potency entry is “inactive”.

`COP(=S)(OC)Oc1ccc(Sc2ccc(OP(=S)(OC)OC)cc2)cc1`: the Potency result is “inactive”.

In the case of `C[C@@H]1O[C@@H](O[C@@H]2C=C3CC[C@@H]4[C@H](CC[C@]5(C)[C@@H](c6ccc(=O)oc6)CC[C@]45O)[C@@]3(C)CC2)[C@H](O)[C@H](O)[C@H]1O`, the Potency is 0.0075 µM (active). As to `c1ccc2nc(N3CCNCC3)ccc2c1`, the Potency entry was “inactive”. For the molecule `O=C1NCN(c2ccccc2)C12CCN(CCCOc1ccc(F)cc1)CC2`, the Potency entry is “inactive”. In the case of `Cc1c(Cl)c(=O)oc2cc(OP(=O)(OCCCl)OCCCl)ccc12`, the Potency entry is “inactive”. Turning to `CC1N=C(N)OC1c1ccccc1` (stereo not given), the Potency entry is “inactive”.

On to `CN1CCc2cc(Cl)c(O)cc2[C@H]2c3ccccc3CC[C@@H]21`, for which the Potency entry is “inactive”. Then `CCCCCCCCCCCC[N+](C)(C)CCOc1ccccc1`, with “inactive”; and `CC[C@H]1C[C@@H]2C[C@H]3c4[nH]c5ccc(OC)cc5c4CCN(C2)[C@@H]13`, with “inactive”; and `CC(Cc1ccccc1)NCCCCl` (stereo not given), with “inactive”. In the case of `CN(C)C(=O)Oc1cc(OC(=O)N(C)C)cc(C(O)CNC(C)(C)C)c1` (stereo not given) it was “inactive”. In the case of `CCc1ccc(C2CCNCC2)cc1`, the Potency result is “inactive”. For `C[C@]12CC[C@H]3[C@@H](CCC4=CC(=O)CC[C@@]43C)[C@@H]1CC[C@@H]2C(=O)O`, the Potency result was “inactive”. In the case of `Cc1ccc(N=CN(C)C=Nc2ccc(C)cc2C)c(C)c1` it was “inactive”; in that of `CCOP(=S)(OCC)O/N=C(\C#N)c1ccccc1`, “inactive”. Turning to `CCC1(c2ccccc2)CCC(=O)NC1=O` (stereo not given), the Potency result is “inactive”. Regarding `CN1C(=O)[C@@H](NC(=O)c2cc3ccccc3[nH]2)N=C(c2ccccc2)c2ccccc21`, the Potency result was “inactive”. `Nc1ccc(N)cc1`: the Potency result is “inactive”. In the case of `C[C@@H]1CC[C@H]2[C@@H](C)C(=O)O[C@@H]3O[C@@]4(C)CC[C@@H]1[C@]32OO4` it was “inactive”; in that of `Cc1nnc2n1-c1sc(CCC(=O)N3CCOCC3)cc1C(c1ccccc1Cl)=NC2`, “inactive”. On to `CCOC(=O)C1(c2ccccc2)CCN(CCc2ccc(N)cc2)CC1`, for which the Potency result was “inactive”. For the molecule `C[C@]12CC[C@H]3[C@@H](CC=C4C[C@@H](O)CC[C@@]43C)[C@@H]1CC[C@@H]2O`, the Potency result was “inactive”.

`O=C(O)Cc1ccccc1`: the Potency result is “inactive”. Then `C[C@]12Cc3nonc3C[C@@H]1CC[C@@H]1[C@@H]2CC[C@@]2(C)[C@H]1CC[C@]2(C)O`, with “inactive”. `C#C[C@]1(O)CC[C@H]2[C@@H]3CCC4=CC(=O)CCC4=C3C=C[C@@]21CC`: the Potency result is “inactive”. In the case of `C[C@]12CC[C@H](O)CC1=CC[C@@H]1[C@@H]2CC[C@]2(C)C(=O)CC[C@@H]12` it was “inactive”; in that of `CN1C(=O)CN=C(c2ccccc2)c2cc([N+](=O)[O-])ccc21`, “inactive”.

Consider `C[N+]1(CCC(C(N)=O)(c2ccccc2)c2ccccc2)CCCCC1`, for which the Potency entry was “inactive”. With `CC[C@H]1C[C@H]2[C@@H]3CCC4=CC(=O)CC[C@@H]4[C@H]3CC[C@]2(C)[C@H]1O`, the Potency result was “inactive”. For the molecule `c1ccc2c(c1)Sc1ccccc1N2CC1CN2CCC1CC2` (stereo not given), the Potency is 23.7 µM (active).

`CCOC(=O)NC(C)(C)Cc1ccc(Cl)cc1`: the Potency result is “inactive”. On to `O=C1CN2CCOC2(c2ccccc2Cl)c2cc(Cl)ccc2N1` (stereo not given), for which the Potency result is “inactive”. Regarding `CC(C)NCC(O)c1ccc(N)c(C#N)c1` (stereo not given), the Potency entry is “inactive”. In the case of `CCOC(=O)c1cncn1C(C)c1ccccc1` (stereo not given) it was “inactive”; in that of `CN(C)C(=S)SSC(=S)N(C)C`, 0.299 µM (active).
